# Assay outcomes: PubChem BioAssay, National Center for Advancing Translational Sciences (NCATS)
# Rows were chosen to be rich in hits. Some 2.9% of all compounds tested hit in one or more screens of this group.
# A549 viability: Nrf2 qHTS screen for inhibitors: counterscreen for cytotoxicity; A549 ARE-Fluc cells, CellTiter-Fluor viability, 18-24 h; Potency, µM (top dose mostly 46 µM), inactives show top-dose activity change, negative = cytotoxicity, hits mostly inhibitors; 390,000 compounds, 0.16% hits; AID 504648, 2011; further: on the % scale 0 is the no-effect control and ±100 the full control effect
#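 A549 ARE_Fluc cells in 5% FBS OPTI-MEM were exposed to compounds in concentration-response for 18-24 h at 37 deg C. Viability was read by CellTiter-Fluor fluorescence (Ex 405/Em 525) after 30 min, before the luciferase read.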
# Nrf2 ARE act: qHTS of Nrf2 Activators; 410,000 compounds, 0.31% hits; Potency, µM (series often up to 46.1 µM), without a hit: top-dose activation, actives largely listed as activators; AREc32 ARE-luciferase reporter (MCF7-derived line), luminescence, 24 h; AID 624171, 2012; further: % of control where 0% means no effect; nearly all actives have a fitted effect of over 65% in size
#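 Quantitative high-throughput format: AREc32 reporter cells, 1000 per well, received compound by pin transfer and were incubated 24 hr at 37 deg C, 5% CO2, before Steady-Glo luminescence detection.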
# Nrf2 inh: Nrf2 qHTS screen for inhibitors | A549 ARE-Fluc reporter, luciferase luminescence, 18-24 h | Potency, µM (top dose mostly 46 µM), for the others: at the highest dose activity change, negative = inhibition, most hits filed as inhibitors | 360,000 compounds, 2.1% hits; further: on the % scale 0 is the no-effect control and ±100 the full control effect; nearly all actives have a fitted effect of over 60% in size
#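 Concentration-response testing used A549 ARE_Fluc cells at 5000 cells/well. Following an 18-24 h compound incubation, viability was read by fluorescence (Ex 405/Em 525) and luciferase output by luminescence.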
# ATXN2 expr inh: Primary qHTS for Inhibitors of ATXN expression | HEK-293 ATXN2-luciferase reporter, luminescence, 24 h | Potency, µM (doses to about 57 µM), for inactives: at the top dose activity change, negative = inhibition, hits mostly inhibitors | 360,000 compounds, 0.72% hits; further: on the % scale 0 is the no-effect control and ±100 the full control effect; nearly all actives have a fitted effect of over 55% in size
#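 qHTS (up to 57 uM final) was run with 24 h compound exposure of reporter cells at 37 °C. Each well was multiplexed: SteadyGlo luminescence measured ATXN2-luciferase expression after a fluorogenic Gly-Phe-AFC viability readout (25 uM final).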
# ATXN viability: Viability Counterscreen for Primary qHTS for Inhibitors of ATXN expression; Potency, µM (doses to about 56.7 µM), actives largely listed as cytotoxic; S2 cells (HEK-293 line with an ATXN2-luciferase reporter) viability, CellTiter-Fluor protease fluorescence, 24 h; 400,000 compounds, 0.49% hits; AID 651635, 2014; further: nearly all actives have a fitted effect of over 40% in size
# * hit, by the source's call; i = inactive; ? = inconclusive; . = no result given; [ ] = another dose, or the depositor's remark. The call rests on the fitted dose curve; in most records, active means well fitted curve in the direction sought with a large enough effect; inconclusive means small, poorly fitted or top-dose-only effect, or another doubt; inactive means no such curve, though single readings can be large; an effect the other way counts as inactive or inconclusive. Potency means the concentration at half of the fitted maximal effect.
SMILES,A549 viability,Nrf2 ARE act,Nrf2 inh,ATXN2 expr inh,ATXN viability
Cc1cc(NC(c2cccnc2)c2ccc3cccnc3c2O)no1 (stereo unspecified),-1%,0%,?,4µM*,i
Cc1ccc2c(c1)COc1c3ccc(C(=O)NCC4CC4)cc3nn1-2,-9%,3%,-24%,?,?
CC(=O)N1c2c(cc(Br)cc2S(=O)(=O)N2CCN(c3ccccc3F)CC2)CC1C (stereo unspecified),-7%,-1%,23µM*,-16%,i
CCOc1cc(CNCCSc2nnnn2C)cc(Br)c1OCc1ccccc1F,?,5%,23µM*,-23%,?
NC1=C(Cl)C(=O)c2ccc(S(N)(=O)=O)cc2C1=O,5.8µM*,-4%,3.3µM*,3.5µM*,3.5µM*
COc1ccc(OC)c(-c2csc(N(C)C(=O)c3ccco3)n2)c1,0%,1%,?,-19%,35µM*
CCCCOc1ccccc1NC(=O)Cn1c(-c2nonc2N)nc2ccccc21,?,-1%,?,?,14µM*
COc1ncccc1-c1cc2nc(NCCNC(C)=O)n(C)c(=O)c2s1,.,3.5µM*,.,4%,i
Cc1ccc(C(=O)N/N=C/c2ccc(-c3cccc(Cl)c3)o2)cn1,-19%,0%,-21%,-30%,i
CC(=O)N(Cc1ccc(F)cc1)C1=C(NCc2ccccc2)C(=O)c2ccccc2C1=O,10µM*,-2%,6.3µM*,11µM*,22µM*
CCOC(=O)c1c(NC(=O)c2cc(CC)on2)sc(C)c1C,-1%,0%,18%,-8%,i
S=C(NCCCc1cnc[nH]1)NCCCN(CCc1ccc(Cl)cc1)c1ccc(Br)cn1,24%,.,15%,.,.
CCCC(C)C(=O)Nc1nc(C)c(-c2csc(Nc3ccccc3OC)n2)s1 (stereo unspecified),-3%,4%,-21%,6%,i
Cc1cc(=O)n(C(C)C(=O)N2CCCc3ccccc32)c2c1c(C)nn2-c1ccccc1 (stereo unspecified),?,3%,18µM*,-3%,i
Nc1ccc(Cn2ccc3c4c(N)nc(N)nc4ccc32)cc1,-15%,17%,0.82µM*,?,.
COCCN(CCOC)Cc1cc(=O)oc2ccc3ccccc3c12,.,1%,.,-3%,i
Cc1nn(-c2ccccc2)c2c1C(c1ccncc1)C(C#N)=C(N)O2 (stereo unspecified),-5%,0%,.,?,i
COc1ccccc1N1CCN(S(=O)(=O)c2ccc3[nH]c4c(c3c2)CCCC4)CC1,-12%,0%,23µM*,-9%,i
COc1ccc(CCNC(=O)CCc2c(C)nc3c4cccnc4nn3c2C)cc1OC,-2%,0%,-1%,.,.
O=C(c1ccccc1)C(CCC(CN1CCOCC1)C(=O)c1ccccc1)CN1CCOCC1 (stereo unspecified),-17%,-4%,23µM*,22µM*,.
Nc1nc(Nc2ccccc2)nc(NCc2ccco2)c1[N+](=O)[O-],-2%,5%,-12%,-23%,?
Cc1nn(Cc2cccc(F)c2)c(C)c1NC(=O)c1ccc(COc2ccccc2Cl)cc1,?,0%,10µM*,3.2µM*,?
CC(=O)OCCNc1cc(N2CCN(C)CC2)c2noc3c2c1C(=O)c1ccccc1-3,-11%,0%,-16%,?,i
COc1ccc(CNc2ccc3c(c2)ncn3-c2ccccc2OC)cc1,-30%,4%,18µM*,6%,i
CC(=O)c1c(C)oc2ccc(NS(=O)(=O)c3ccc(C(C)C)cc3)cc12,-4%,4%,13µM*,-12%,?
SMILES,A549 viability,Nrf2 ARE act,Nrf2 inh,ATXN2 expr inh,ATXN viability
CCC(C)CCCCC(=O)N[C@@H](CCN)C(=O)NC(C(=O)N[C@H](CCN)C(=O)N[C@@H]1CCNC(=O)C([C@@H](C)O)NC(=O)[C@@H](CCN)NC(=O)[C@@H](CCN)NC(=O)[C@@H](CC(C)C)NC(=O)[C@H](Cc2ccccc2)NC(=O)[C@H](CCN)NC1=O)[C@@H](C)O (stereo partly specified),.,.,.,3%,.
CC(C)CC(=O)Nc1ccc(C(=O)NNC(=S)NC(=O)C2CCCCC2)cc1,2%,-1%,8.2µM*,-32%,i
Cc1ccc(S(=O)(=O)N2CCN(c3ncnc4sccc34)CC2)cc1C,-11%,4%,?,?,i
CC(=O)c1ccc(NC(=O)COc2ccccc2-c2nc(C)no2)cc1,-1%,3%,?,7%,i
O=C(NC(c1ccc(Cl)cc1)c1c(O)ccc2ccccc12)c1ccccc1 (stereo unspecified),?,9%,12µM*,13%,i
CCSc1nnc(C(C)NS(=O)(=O)c2cccc(Cl)c2C)n1C (stereo unspecified),.,.,.,.,i
COc1cc(Cl)c(NC(=O)CN(C)S(=O)(=O)c2ccc3[nH]c4c(c3c2)CCCC4)c(OC)c1,-1%,6%,23µM*,-31%,i
COc1cc(/C=C(\C#N)c2ccccn2)cc(OC)c1O,8%,13µM*,2%,.,i
COc1ccc(N=Cc2c(OC)ccc3ccccc23)cc1,-1%,3%,1%,12%,i
O=C(CCCCCCNC(=O)c1cnc(N(c2ccccc2)c2ccccc2)nc1)NO,.,.,.,138%,.
Cc1c(C(=O)N2CCC(C)CC2)c(S(=O)(=O)N(Cc2ccccc2)C(C)(C)C)c(C)n1C,?,1%,.,.,.
Cc1ccc2[nH]c(=O)c(CN(CCO)Cc3nnnn3Cc3ccco3)cc2c1,-2%,.,-6%,.,.
COc1ccc(CNC(=S)NC2CCCC2)cc1,14%,-1%[9.22 µM],43%,6%,i
O=C(NCCOc1ccccc1F)c1cccc(S(=O)(=O)N2CCN(c3ccccc3)CC2)c1,-7%,2%,4.6µM*,-19%,i
CC(C)NC(=O)CN1C(=O)c2ccccc2S1(=O)=O,-1%,2%,4%,-5%,i
COC(=O)c1ccccc1C(=O)N1CCc2c(cnc(C)c2CNC(=O)c2ccccc2F)C1,.,.,.,.,i
Cc1cccc(C)c1NC(=O)N1CCN(c2nc3ccccc3s2)CC1,-18%,1%,4.6µM*,-25%,i
C[C@@H]1CN([C@H](C)CO)S(=O)(=O)c2ccc(C#CC3CCCC3)cc2O[C@H]1CN(C)C(=O)Cc1ccccc1,.,-5%,.,?,22µM*
CC(=O)c1c(C)[nH]c(C(=O)CN2CCN(S(=O)(=O)c3ccccc3[N+](=O)[O-])CC2)c1C,-8%,3%,21µM*,-21%,i
Cc1ccc(C(=O)N/N=C\c2ccc(-c3ccc(Cl)c(Cl)c3)o2)cn1,-17%,-3%,18µM*,?,?
COc1cc2c(cc1OC)C(c1ccc(-c3ccccc3Cl)o1)=NCC2,1%,-1%,.,35µM*,.
